Results from PubChem BioAssay.
Results filed as inconclusive are left out. Active and inactive are the calls of the source.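 How the source made its calls, unless noted: active means viability at or below 30% in both replicate assays; inconclusive means viability at or below 30% in just one of the two assays; inactive means the rest.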

Columns and labels:
[1] = reducers of endogenous Her2 protein level, primary screen, SKBR3 breast tumor cells, AlphaScreen, ATP viability (AID 461;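 active means Her2 level under about 52% in both replicate screens, with viability over 70% of control, limit read from the data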;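 on Her2 level: lower value means less Her2 protein in the cells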;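 on viability: percent of carrier control wells set as 100% viability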); details: 18-24 h, measured here: SKBR3 viability, ATP luminescence, at 10 µM
[2] = target: Receptor tyrosine-protein kinase erbB-2 (Homo sapiens) (UniProt P04626); assay: as above; details: 18-24 h, at 10 µM, stronger effect = lower value
[3] = SK-BR-3 cell growth inhibitors, pilot screen, 24 h, human (AID 572;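 active means viability at or below 10% of carrier control in both of two separate runs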;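 further: compound exposure lasted between 18 and 24 h rather than exactly 24 h; 100% = carrier-treated control wells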); details: SK-BR-3 viability, CellTiter-Glo luminescence, at 10 µM, stronger effect = lower value
[4] = HUVEC growth inhibition – cell-based, human, primary screen (AID 575); details: HUVEC proliferation, CellTiter-Glo luminescence, 72 h; at 10 µM; stronger effect = lower value;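 further: 100% = median of untreated cell wells with 0.1% DMSO on each plate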
[5] = growth inhibitors of H69AR lung tumor, primary screen, human, duplicate replicates (AID 580;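 active means viability at or under a set limit in both replicates, limit being median viability minus 3 SD, cut at about 48% in these data, passing the limit was not always enough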;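 further: 100% = mean luminescence of untreated wells and 0% = no signal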); details: H69AR lung tumor cells viability, ATP luminescence, 72 h; at 10 µM; stronger effect = lower value
[6] = reversal of MRP1-mediated doxorubicin resistance, pilot screen, H69AR cells, doxorubicin co-treatment (AID 601;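 active means viability loss from added drug above about 55%, and viability with drug at most 40%, in both replicates, limit read from the data, passing the limit was not always enough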); details: CellTiter-Glo, 72 h, at 10 µM; for differential viability (reversal): stronger effect = higher value
[7] = 384-well plate pilot, post-Golgi transport modulator project, inhibition of yeast transport mutant growth (AID 636; in the data active means inhibition above about 31%); details: absorbance 615 nm, about 18 h, stronger effect = higher value
[8] = growth suppression of yeast trafficking mutant, preliminary HTS, modulators of trafficking downstream of Golgi apparatus project, 1536-format plate, OD 615 nm (AID 637; in the data active means inhibition above about 30%); details: yeast transport mutant growth, absorbance 615 nm, 18 h; stronger effect = higher value
[9] = OD615 S. cerevisiae growth inhibition, permissive medium, pilot counter-assay, permissive growth control for S. cerevisiae lifespan shortening project (AID 705;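 active means growth inhibition above 25% in both replicates, a cutoff set 3 SD above the mean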); details: OD615, 24 h, at 10 µM, stronger effect = higher value
[10] = Restrictive medium S. cerevisiae growth inhibition, OD615, pilot screen of yeast lifespan reduction project, restrictive growth control (AID 706;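 active means growth inhibition above a set limit, 3 SD over mean compound inhibition, in both replicates, cut at about 43% in these data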;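 further: modified DeaD lifespan yeast strain shifted to restrictive glucose medium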); details: OD615, 48 h, at 10 µM, stronger effect = higher value
[11] = viability gain of MRP-1-high H69AR cells under doxorubicin, pilot screen, MRP-1 activator project, CellTiter-Glo, duplicate (AID 807;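 active means viability increase at or above a cutoff of the median across tested compounds plus 3 SD, cut at about 8.5% in these data, passing the limit was not always enough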;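 further: compound pretreatment 18-22 h then 72 h combined with doxorubicin; 0% = doxorubicin alone and 100% = vehicle without doxorubicin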); details: H69AR viability with doxorubicin, CellTiter-Glo luminescence; at 10 µM; stronger effect = higher value
[12] = growth suppression of beta-catenin knockout HCT116, pilot screen, human colon tumor cells (AID 823;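 active means cell viability at or below a set limit in both duplicate runs, the limit being the all-compound median minus 4 SD, cut at about 23% in these data, passing the limit was not always enough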;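 further: 0% = wells killed by 20 µM Hyamine and 100% = untreated DMSO cell wells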); details: CellTiter-Glo, 60 h, at 10 µM, stronger effect = lower value
[13] = inhibitors of the yeast RAM network, pilot screen, dse1pr::URA3 reporter, 5-FOA selection (AID 869;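 active means inhibition over a set limit, the all-compound mean plus 3 SD, in both replicate runs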;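 further: 0% = DMSO wells with no growth and 100% = 10 µM 1-NA-PP1 with full growth; RAM network block rescues cells from 5-FOA so hits raise OD615 growth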); details: S. cerevisiae dse1pr::URA3 5-FOA growth, OD615, 2 d; at 10 µM; stronger effect = higher value; strain carries analog-sensitive mutant Cbk1 kinase
[14] = RAM signaling pathway blockade in yeast – S. cerevisiae, Pdr1DBD-CYC8 efflux-inhibited sensitized strain, primary screen (AID 1298;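 active means RAM network inhibition above 8.4% in each of two replicates, 3 SD over the compound average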;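 further: 0% = DMSO untreated cells without growth and 100% = 10 µM 1-NA-PP1 full growth; higher means more yeast growth rescued from 5-FOA killing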); details: S. cerevisiae cbk1-as DSE1-URA3 strain, 5-FOA growth OD615, 2 d; at 50 µM; stronger effect = higher value
[15] = growth suppression of PTEN-deleted HCT116, pilot screen, cell-based, HCT116 clonal line, CellTiter-Glo (AID 824;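 active means viability at or below 27.92% in each of two runs, the all-compound median minus 4 SD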;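 further: 0% = 20 µM Hyamine control and 100% = vehicle cell control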); details: 60 h, at 10 µM, stronger effect = lower value
[16] = H69AR cells + 2 uM doxorubicin, measured here: viability with 2 uM doxorubicin, stronger effect = lower value
[17] = H69AR cells, compound alone cytotoxicity

Receptor tyrosine-protein kinase erbB-2 (Homo sapiens), sequence (P04626 whole entry, looked up): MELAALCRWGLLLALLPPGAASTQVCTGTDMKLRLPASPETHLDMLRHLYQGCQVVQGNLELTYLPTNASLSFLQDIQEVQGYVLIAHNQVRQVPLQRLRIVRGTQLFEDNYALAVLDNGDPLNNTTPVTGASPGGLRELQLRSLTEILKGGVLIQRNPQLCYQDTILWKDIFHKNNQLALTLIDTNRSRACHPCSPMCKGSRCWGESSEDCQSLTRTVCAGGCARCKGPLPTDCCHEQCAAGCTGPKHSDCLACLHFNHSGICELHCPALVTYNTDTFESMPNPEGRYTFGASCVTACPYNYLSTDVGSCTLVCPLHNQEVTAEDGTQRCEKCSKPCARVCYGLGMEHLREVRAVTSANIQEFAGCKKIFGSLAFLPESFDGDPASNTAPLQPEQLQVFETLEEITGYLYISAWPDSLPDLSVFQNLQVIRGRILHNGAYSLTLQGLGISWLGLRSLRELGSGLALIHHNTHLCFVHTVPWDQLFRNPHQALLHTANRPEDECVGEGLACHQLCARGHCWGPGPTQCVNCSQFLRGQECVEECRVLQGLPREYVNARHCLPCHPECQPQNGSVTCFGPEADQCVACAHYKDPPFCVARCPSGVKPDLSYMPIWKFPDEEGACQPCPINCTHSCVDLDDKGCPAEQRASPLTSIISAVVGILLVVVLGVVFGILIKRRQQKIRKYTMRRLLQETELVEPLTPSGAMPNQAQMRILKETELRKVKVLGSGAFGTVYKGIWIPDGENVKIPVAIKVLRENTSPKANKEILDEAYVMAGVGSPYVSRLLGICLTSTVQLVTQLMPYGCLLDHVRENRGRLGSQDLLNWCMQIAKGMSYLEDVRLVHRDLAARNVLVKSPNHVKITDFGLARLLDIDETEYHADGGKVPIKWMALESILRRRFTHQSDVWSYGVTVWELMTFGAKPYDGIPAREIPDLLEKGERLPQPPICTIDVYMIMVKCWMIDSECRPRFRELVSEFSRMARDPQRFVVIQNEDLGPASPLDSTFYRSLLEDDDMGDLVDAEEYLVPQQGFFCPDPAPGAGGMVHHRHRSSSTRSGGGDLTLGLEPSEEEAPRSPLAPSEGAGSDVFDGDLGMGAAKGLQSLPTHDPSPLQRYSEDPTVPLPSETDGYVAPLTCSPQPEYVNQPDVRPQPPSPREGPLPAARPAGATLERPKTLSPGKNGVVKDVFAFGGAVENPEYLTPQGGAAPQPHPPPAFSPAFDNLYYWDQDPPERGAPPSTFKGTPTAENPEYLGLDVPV

Row | SMILES | viability [1] | Her2 level [2] | viability [3] | viability [4] | viability [5] | differential viability (reversal) ([6]; H69AR cells + 2 uM doxorubicin) | viability [6, 16] | viability [6, 17] | inhibition [7] | inhibition [8] | growth inhibition [9] | growth inhibition [10] | viability increase [11] | viability [12] | inhibition [13] | RAM network inhibition [14] | viability [15]
1 | CCSc1oc(-c2ccco2)nc1S(=O)(=O)c1ccccc1 | 95% | 93.5% (inactive) | 95% (inactive) | 93.3% (inactive) | 89.3% (inactive) | 2.04% (inactive) | 87.2% | 89.3% | -5.95% (inactive) | -8.33% (inactive) | -16.4% (inactive) | 11.4% (inactive) | -2.68% (inactive) | 92.7% (inactive) | 1.75% (inactive) | 1.2% (inactive) | –
2 | Fc1ccc(-c2ccc(-c3nn4c(-c5ccco5)nnc4s3)o2)cc1 | 76% | 63% (inactive) | 76% (inactive) | 77.8% (inactive) | 79.7% (inactive) | 5.16% (inactive) | 74.5% | 79.7% | -4.32% (inactive) | 4.92% (inactive) | 2.35% (inactive) | 60.4% (active) | -3.88% (inactive) | 97.1% (inactive) | 1.25% (inactive) | 2.34% (inactive) | –
3 | Cc1nc2ccc(S(=O)(=O)NC(C(=O)NCc3cccs3)C(C)C)cc2s1 (centres undefined) | 88.5% | 116% (inactive) | 88.5% (inactive) | 97.9% (inactive) | 111% (inactive) | 18.2% (inactive) | 92.6% | 111% | -5% (inactive) | -2.67% (inactive) | -3.81% (inactive) | -9.54% (inactive) | -0.45% (inactive) | 102% (inactive) | 2.96% (inactive) | 5.02% (inactive) | 99.6% (inactive)
4 | CC1CCCN(C(=O)c2cc3c(-c4ccc(Cl)cc4)nn(C)c3s2)C1 (centres undefined) | 89% | 87% (inactive) | 89% (inactive) | 77.4% (inactive) | 92.5% (inactive) | 0.84% (inactive) | 91.7% | 92.5% | -1.54% (inactive) | 3% (inactive) | -9.3% (inactive) | -3.9% (inactive) | -2.82% (inactive) | 91.4% (inactive) | 2.07% (inactive) | 1.62% (inactive) | 93.3% (inactive)
5 | COc1cc2[nH]c(=O)n(CCCCCC(=O)N3CCN(c4ccccn4)CC3)c(=O)c2cc1OC | 104% | 92.5% (inactive) | 104% (inactive) | 100% (inactive) | 89.3% (inactive) | -2.77% (inactive) | 92.1% | 89.3% | -5.95% (inactive) | -4.83% (inactive) | -9.93% (inactive) | -5.11% (inactive) | -4.76% (inactive) | 73.2% (inactive) | 1.7% (inactive) | 3.23% (inactive) | –
6 | Cc1ccc(S(=O)(=O)N2CCOCC2)cc1C(=O)Nc1nc(-c2cccnc2)cs1 | 106% | 91% (inactive) | 106% (inactive) | 88.8% (inactive) | 103% (inactive) | 9% (inactive) | 94.3% | 103% | 0% (inactive) | -3.33% (inactive) | -14.2% (inactive) | -6.87% (inactive) | -1.69% (inactive) | 96.8% (inactive) | 1.93% (inactive) | 3.11% (inactive) | –
7 | CCOC(=O)N1CCN(C(=O)c2ccc(CS(=O)(=O)c3ccc(OC)cc3)o2)CC1 | 88% | 88% (inactive) | 88% (inactive) | 104% (inactive) | 89.2% (inactive) | -9.97% (inactive) | 99.2% | 89.2% | -4.67% (inactive) | 0% (inactive) | -12.3% (inactive) | -27.2% (inactive) | -1.05% (inactive) | 104% (inactive) | -0.045% (inactive) | 4.85% (inactive) | 97.4% (inactive)
8 | Cc1ccc(Cn2c(CN3CCOCC3)nc3c2c(=O)n(C)c(=O)n3C)cc1 | 80.5% | 89.5% (inactive) | 80.5% (inactive) | 90.5% (inactive) | 102% (inactive) | 2.54% (inactive) | 99.6% | 102% | -5.14% (inactive) | 0% (inactive) | -18% (inactive) | -8.04% (inactive) | -4.67% (inactive) | 92.4% (inactive) | 2.71% (inactive) | 2.86% (inactive) | –
9 | Cc1nc2ccc(Br)cn2c1NC(C)(C)C | 89.5% | 103% (inactive) | 89.5% (inactive) | 101% (inactive) | 86.8% (inactive) | 0.425% (inactive) | 86.3% | 86.8% | -6.58% (inactive) | -10.3% (inactive) | -13.4% (inactive) | 4.22% (inactive) | -2.98% (inactive) | 89.2% (inactive) | 1.55% (inactive) | 1.46% (inactive) | –
10 | O=C(c1ccco1)N1CCN(C(=O)c2sccc2-c2ccccc2)CC1 | 93% | 104% (inactive) | 93% (inactive) | 86.2% (inactive) | 83% (inactive) | -6.79% (inactive) | 89.8% | 83% | 2.3% (inactive) | -4.92% (inactive) | -18.7% (inactive) | -9.14% (inactive) | -5.64% (inactive) | 94.6% (inactive) | 2.49% (inactive) | 4.79% (inactive) | –
11 | CCCSc1nc2c(cnn2-c2ccc(C)cc2)c(=O)[nH]1 | 93% | 99% (inactive) | 93% (inactive) | 7.04% (active) | 19.1% (active) | -3.51% (inactive) | 22.6% | 19.1% | -2% (inactive) | -2.62% (inactive) | -8.62% (inactive) | 6.35% (inactive) | -8.01% (inactive) | 40.5% (inactive) | 3.78% (inactive) | 4.52% (inactive) | –
12 | Cc1ccc(NC(=O)CN(c2ccc3c(c2)OCO3)S(=O)(=O)c2c(C)n[nH]c2C)cc1 | 92% | 83% (inactive) | 92% (inactive) | 85.1% (inactive) | 93.1% (inactive) | 1.52% (inactive) | 91.5% | 93.1% | -5.73% (inactive) | 2.33% (inactive) | -13.4% (inactive) | -19.2% (inactive) | 2.09% (inactive) | 95.7% (inactive) | 3.25% (inactive) | 5.15% (inactive) | 96.9% (inactive)
13 | O=C(OCC(=O)c1ccc[nH]1)c1ccc(S(=O)(=O)N2CCCCC2)cc1 | 94% | 98% (inactive) | 94% (inactive) | 90.9% (inactive) | 97.8% (inactive) | 16.8% (inactive) | 81% | 97.8% | -3.64% (inactive) | -6.17% (inactive) | -15.2% (inactive) | -4.03% (inactive) | -0.59% (inactive) | 99.8% (inactive) | 3.25% (inactive) | 3.17% (inactive) | –
14 | N#Cc1c2n(c(=O)[nH]c1=O)CCCCC2 | 112% | 92% (inactive) | 112% (inactive) | 96.2% (inactive) | 103% (inactive) | 3.5% (inactive) | 99.7% | 103% | -2.6% (inactive) | -7.46% (inactive) | -9.79% (inactive) | 1.1% (inactive) | 1.19% (inactive) | 99.5% (inactive) | -0.04% (inactive) | 6.34% (inactive) | –
15 | Nn1c(Cc2ccccc2F)nnc1SCC(=O)N1CC(=O)Nc2ccccc21 | 112% | 94.5% (inactive) | 112% (inactive) | 109% (inactive) | 84.1% (inactive) | -1.98% (inactive) | 86.1% | 84.1% | -2.86% (inactive) | -10.7% (inactive) | -11.9% (inactive) | -7.2% (inactive) | -2.14% (inactive) | 114% (inactive) | 2.1% (inactive) | 3.29% (inactive) | –
16 | Cc1ccc(S(=O)(=O)C(C#N)c2nc3ccccc3nc2N2CCCCC2)cc1 (centres undefined) | 124% | 99.5% (inactive) | 124% (inactive) | 71.6% (inactive) | 92% (inactive) | -2.64% (inactive) | 94.7% | 92% | -6.13% (inactive) | 3.65% (inactive) | -26.9% (inactive) | 6.8% (inactive) | -3.74% (inactive) | 93.8% (inactive) | 2.7% (inactive) | 5.83% (inactive) | –
17 | CN1C(=O)C(O)(CC(=O)c2ccc(F)cc2)c2cc(Br)ccc21 (centres undefined) | 85.5% | 86.5% (inactive) | 85.5% (inactive) | 76.8% (inactive) | 20.1% (active) | -30.8% (inactive) | 50.9% | 20.1% | -5.2% (inactive) | 2% (inactive) | -8.62% (inactive) | -8.46% (inactive) | -6.12% (inactive) | – | 1.45% (inactive) | -0.67% (inactive) | 15.8% (active)
18 | O=C(CCNS(=O)(=O)c1cccc2nsnc12)NCc1cccs1 | 101% | 85.5% (inactive) | 101% (inactive) | 94.3% (inactive) | 96% (inactive) | 0.62% (inactive) | 95.4% | 96% | -9.45% (inactive) | 4.13% (inactive) | -4.72% (inactive) | -7.42% (inactive) | -3.39% (inactive) | – | 1.54% (inactive) | 3.13% (inactive) | 95.4% (inactive)
19 | Cc1cc(C)c2c(=O)n(CC(=O)N3CCC(Cc4ccccc4)CC3)sc2n1 | 108% | 84% (inactive) | 108% (inactive) | 77% (inactive) | 3.96% (active) | -6.3% (inactive) | 10.3% | 3.96% | -6.53% (inactive) | -2.17% (inactive) | 73% (active) | 89.2% (active) | -6.66% (inactive) | – | 1.6% (inactive) | 3.67% (inactive) | 68.7% (inactive)
20 | CCCc1nnc2n1N=C(c1ccc(-c3cc(Cl)ccc3Cl)o1)CS2 | 108% | 94% (inactive) | 108% (inactive) | 97.1% (inactive) | 89.2% (inactive) | 1.35% (inactive) | 87.8% | 89.2% | -1.82% (inactive) | 0% (inactive) | -18.6% (inactive) | 4.29% (inactive) | -2.95% (inactive) | 97.8% (inactive) | 1.36% (inactive) | 1.93% (inactive) | –
